Laboratory results from PubChem BioAssay (NCI).
About 83,000 compounds went through this panel and 20% of them were active in at least one assay; those are over-represented in the sample as a whole.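 Growth was measured after 48 h exposure to one concentration of compound in 96-well plates. Values under 10 count as active.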 A number with no mark means an inactive call. Calls of active or inactive are those of the source.

These molecules were tested on HCC-2998 colon (assay: NCI-60 one-dose screen, 48 h (100 = growth as untreated, 0 = no growth, -100 = all killed)). Conditions: 10 µM.
Protocol: Growth inhibition of the HCC-2998 human tumor cell line is measured as a screen for anti-cancer activity. Cells are grown in 96 well plates and exposed to the test compound for 48 hours. Compounds are tested at a single concentration, which is 10^-5 M for most compounds. The reported endpoint is percent growth (GI% or GIPRCNT), where numbers from 0 - 100% represent growth inhibition, and numbers from -100% - 0 represent cell death. For example, a value of 40 represents 60% growth inhibition. A value of 0 means no net growth occurred over the course of the experiment. A value of -40 indicates 40% of cells at the beginning of the experiment died by the end of the experiment. A value of -100 means all cells are dead at the end of the experiment.
NCI-60 Human Tumor Cell Lines Screen was performed using the standard one-dose NCI protocol, which is described in more detail at https://dtp.cancer.gov/discovery_development/nci-60/default.htm.
Compounds with GIPRCNT values below 10 were considered active. Activity score was based on GIPRCNT using the following formula: […]
Score is 0 for GIPRCNT values of 100 or above, 50 for GIPRCNT values of 0, and 100 for GIPRCNT values of -100.

SMILES	growth
CCOC(=O)C1C(C(=O)OCC)C2C(=O)C3C(C(=O)OCC)C(C(=O)OCC)C3C(=O)C12 (stereo not given)	107%
COc1cc(-c2nn(-c3cccc(NC(=O)NCCNC(=O)c4ccccc4)c3)cc2-c2ccncc2)ccc1Cl	31.3%
Cc1cc(NC(=O)c2ccc(C)c(Nc3nccc(-c4cccnc4)n3)c2)cc(-n2cnc(C)c2)c1	70.8%
N=C1S/C(=C/c2ccc(-c3ccc4c(c3)C(=O)NC4=O)o2)C(=O)N1c1ccc(Br)cc1	89%
CC(=O)Oc1cc(OC(C)=O)c2ccccc2c1OC(C)=O	110%
CC(=O)O[C@@]12CO[C@@H]1C[C@H](O)[C@@]1(C)C(=O)[C@H](O)C3=C(C)[C@@H](OC(=O)[C@H](O)[C@@H](NC(=O)OC(C)(C)C)c4ccccc4)C[C@@](O)([C@@H](OC(=O)c4ccccc4)C12)C3(C)C (stereo not given in full)	-18.8% (active)
O=C(N/N=C/c1ccc(Cl)cc1)c1ccccc1Nc1cccc(C(F)(F)F)c1	103%
CN(C)CCCOc1ccccc1NC1=C(Cl)C(=O)C(Nc2ccccc2OCCCN(C)C)=C(Cl)C1=O	-87% (active)
Cc1ccc(NCCNCC(C)(C)O)c2c(=O)c3ccc(Cl)cc3sc12	-52.8% (active)
CCn1c(CSc2nc3ccccc3c(=O)n2CCc2ccccc2)n[nH]c1=S	99%
COc1cc(CNC(=O)C2CSC3(C)c4ccccc4C(=O)N23)cc(OC)c1OC (stereo not given)	95.5%
COc1ccc(C2=Cn3c(CCC(=O)c4nc5ccccc5[nH]4)nnc3SC2)cc1	127%
CCOC(=O)c1cc(C(=O)c2cc(OC)cc(OC)c2)n2ncc3ccccc3c12	69.1%
O=C(Nc1ccc2c(O)cc(S(=O)(=O)O)cc2c1)c1ccc([N+](=O)[O-])cc1	108%
C[C@@H](O)[C@H]1C(=O)N2C(C(=O)O)=C(SCCN=CN)C[C@H]12	0.878% (active)
CCCCCC(=O)O[C@]1(C(C)=O)CCC2C3CCC4=CC(=O)CC[C@]4(C)C3CC[C@@]21C (stereo not given in full)	26.2%
COc1ccc2cc(-c3nc4ccccc4s3)c(Cl)nc2c1OC	105%
N#Cc1c(-c2ccc(Cl)cc2)n(O)c2ccccc12	47.2%
CCCN(CCC)C(=O)[C@H](CC)[C@@H]1CC[C@@H](C)[C@@H]([C@H](C)[C@@H](O)[C@@H](C)C(=O)[C@H](CC)C2O[C@]3(C=C[C@@H](O)[C@]4(CC[C@@](C)([C@H]5CC[C@](O)(CC)[C@H](C)O5)O4)O3)[C@H](C)C[C@@H]2C)O1 (stereo not given in full)	4.75% (active)
O=C(Cn1cc(CO)nn1)Nc1nc2ccccc2s1	109%

SMILES	growth
CC(C)C1=C(O)C2=C(C(=O)C1=O)[C@@]1(C)CCCC(C)(C)[C@@H]1CC2	53.8%
COc1ccc2c(c1)CC=C1[C@@H]2CC[C@]2(C)C(=O)/C(=N/O)C[C@@H]12	79.7%
C#CCOc1c(OC)cc(C(=O)/C(C)=C/c2cccc(N=[N+]=[N-])c2)cc1OC	21.4%
N#CC1=CC2CN(Cc3ccccc3)C1C1C(=O)N(c3ccccc3)C(=O)C21 (stereo not given)	92.1%
S=C1N(c2ccccc2)CN(C2CCCCC2)CN1c1ccccc1	102%
COC(=O)C1OC1c1cc([N+](=O)[O-])ccc1OC (stereo not given)	96.1%
CC1/C=C/C=C/C=C/C=C/C=C/C=C/C=C/C(O[C@@H]2O[C@H](C)[C@H](O)[C@@H](O)[C@@H]2N)CC(O)C(C(=O)O)C(O)CC(=O)CC(O)CC(O)CC(O)CC(=O)CCCC(=O)CC(=O)OC1C(C)CC(C)C(O)CC(=O)c1ccc(N)cc1 (stereo not given in full)	-98.1% (active)
NC1=NC(c2ccccc2)C2=C(N1)/C(=C/c1ccccc1)CCC2 (stereo not given)	48.5%
N#Cc1cnn(C(=O)c2nn(-c3ccc(Cl)cc3)cc2O)c1N	11.9%
CN(C)CCOc1ccc(-c2nc3sccn3c2-c2ccnc(S(C)(=O)=O)n2)cc1	111%
Cc1ccc(-n2nnnc2N)c(C)c1	95%
O=C1NC(=O)c2c(CCCSc3nc4ccccc4c(=O)n3CCc3ccccc3)cccc21	91.9%
COc1ccc(-c2nc(-c3nc4ccc(C)cc4[nH]3)cc3c2[nH]c2ccccc23)cc1	48.9%
CNC(=O)c1cc(Oc2ccc3c(c2)sc2nc(-c4ccc(NC(=O)Nc5ccc(Cl)c(C(F)(F)F)c5)cc4)cn23)ccn1	102%
O=c1cn[nH]c2ccc(Br)cc12	108%
O=C(CSc1nccc(Nc2cccc3ccccc23)n1)c1ccc(Cl)cc1	101%
Cc1c(O)c(=O)ccn1C1CCC(CC2CCC(n3ccc(=O)c(O)c3C)CC2)CC1 (stereo not given)	55.6%
CCCCC/C=C/C/C=C/CCCCCCCC1=NC(C)(C)CN1C(C)C	-9.05% (active)
O=C(Nc1cc([N+](=O)[O-])c2[nH]c(=O)c3ccccc3c2c1)C(F)(F)F	89.3%
Cc1ccc(NCCN(C)CC(C)O)c2c(=O)c3ccc(Cl)cc3sc12 (stereo not given)	18%
